# Reference: PubChem BioAssay (EPA / NIEHS)
# Several values for one entry are separate records, joined by “and”; a condition that tells them apart may be missing. Equal values may be shown once. Records with an inconclusive call do not appear. Activity calls are given as the source filed them. Rule for the calls, unless noted: active = hit-call score of the fitted dose curve at least 0.9, where 1 is the maximum; inconclusive = response in the unintended direction; inactive = score below 0.9.
# Columns and labels:
# [1] = tested on: frog Estrogen Receptor (ER2), gene 100174814; assay: ATG_frER2_XSP2: Attagene TRANS-FACTORIAL Multi-Species (XSP2) HepG2 Assay for frog Estrogen Receptor (ER2) (AID 2283828)
# Outline: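 Human liver HepG2, transient MRTU transfection (TRANS format, exogenous NR–Gal4). 24 h cpd exposure. Total RNA → RT → PCR → FAM label → HpaI cut → CE. Positive direction vs DMSO.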
# [2] = target: Peroxisome proliferator-activated receptor gamma (Homo sapiens) (UniProt P37231); assay: ATG_hPPARg_XSP2: Attagene TRANS-FACTORIAL Multi-Species (XSP2) HepG2 Assay for human Peroxisome Proliferator-activated Receptor gamma (PPARg) (AID 2283829);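 note: actives raise reporter mRNA above DMSO so AC50 reflects PPARg activation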
# Peroxisome proliferator-activated receptor gamma (Homo sapiens), sequence (P37231 whole entry, looked up, the tested form may be a part): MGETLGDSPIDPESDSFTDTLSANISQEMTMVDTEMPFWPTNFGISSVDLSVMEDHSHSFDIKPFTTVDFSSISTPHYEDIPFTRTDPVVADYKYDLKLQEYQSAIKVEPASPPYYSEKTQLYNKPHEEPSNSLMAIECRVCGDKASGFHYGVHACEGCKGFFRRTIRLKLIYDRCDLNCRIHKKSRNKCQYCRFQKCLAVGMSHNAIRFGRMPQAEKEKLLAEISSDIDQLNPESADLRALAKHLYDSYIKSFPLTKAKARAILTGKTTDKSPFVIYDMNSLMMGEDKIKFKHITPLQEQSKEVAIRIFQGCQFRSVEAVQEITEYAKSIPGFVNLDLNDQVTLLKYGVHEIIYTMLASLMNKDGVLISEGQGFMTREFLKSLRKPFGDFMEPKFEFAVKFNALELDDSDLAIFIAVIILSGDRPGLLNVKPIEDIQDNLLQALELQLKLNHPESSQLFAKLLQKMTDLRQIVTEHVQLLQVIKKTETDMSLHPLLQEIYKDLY
# Outline: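 Reporter transcripts were measured by RT-PCR, fluorescent labeling, HpaI digestion and capillary electrophoresis, relative to DMSO, 24 h post-dosing. Transiently transfected HepG2 expressed NR-Gal4 chimeras regulating GAL4-UAS reporters; medium contained 3 nM 6-alpha-fluorotestosterone plus 1.5 nM norgestrel.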
# [3] = target: Nuclear receptor subfamily 1 group I member 2 (Mus musculus) (UniProt O54915); assay: ATG_mPXR_XSP2: Attagene TRANS-FACTORIAL Multi-Species (XSP1) HepG2 Assay for mouse Pregnane X Receptor (PXR) (AID 2283831)
# Nuclear receptor subfamily 1 group I member 2 (Mus musculus), sequence (O54915 whole entry, looked up, the tested form may be a part): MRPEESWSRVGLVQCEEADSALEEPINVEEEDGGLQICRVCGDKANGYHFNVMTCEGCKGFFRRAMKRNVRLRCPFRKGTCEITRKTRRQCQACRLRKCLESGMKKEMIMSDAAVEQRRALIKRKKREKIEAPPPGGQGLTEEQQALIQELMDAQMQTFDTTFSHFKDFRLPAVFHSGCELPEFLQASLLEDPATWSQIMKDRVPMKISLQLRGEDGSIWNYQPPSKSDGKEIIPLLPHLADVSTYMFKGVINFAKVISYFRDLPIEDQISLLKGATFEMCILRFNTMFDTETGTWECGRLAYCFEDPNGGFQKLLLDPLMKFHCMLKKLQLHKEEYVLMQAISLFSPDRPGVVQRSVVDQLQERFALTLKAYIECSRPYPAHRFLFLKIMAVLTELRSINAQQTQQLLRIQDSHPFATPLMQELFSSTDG
# Outline: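 Reporter transcripts measured after 24 h dosing by RT-PCR with 6-FAM labelling, HpaI digestion and capillary electrophoresis. Transiently transfected HepG2 with NR-Gal4 chimeras; increase over DMSO baseline scored.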
# [4] = target: zebrafish Thyroid Hormone Receptor alpha (TRa), thraa (gene 30670) (UniProt Q98867); assay: ATG_zfTRa_XSP2: Attagene TRANS-FACTORIAL Multi-Species (XSP1) HepG2 Assay for zebrafish Thyroid Hormone Receptor alpha (TRa) (AID 2283832);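 note: actives raise zebrafish TRa-Gal4 reporter transcript above DMSO baseline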
# zebrafish Thyroid Hormone Receptor alpha (TRa), thraa (gene 30670), sequence (Q98867 whole entry, looked up, the tested form may be a part): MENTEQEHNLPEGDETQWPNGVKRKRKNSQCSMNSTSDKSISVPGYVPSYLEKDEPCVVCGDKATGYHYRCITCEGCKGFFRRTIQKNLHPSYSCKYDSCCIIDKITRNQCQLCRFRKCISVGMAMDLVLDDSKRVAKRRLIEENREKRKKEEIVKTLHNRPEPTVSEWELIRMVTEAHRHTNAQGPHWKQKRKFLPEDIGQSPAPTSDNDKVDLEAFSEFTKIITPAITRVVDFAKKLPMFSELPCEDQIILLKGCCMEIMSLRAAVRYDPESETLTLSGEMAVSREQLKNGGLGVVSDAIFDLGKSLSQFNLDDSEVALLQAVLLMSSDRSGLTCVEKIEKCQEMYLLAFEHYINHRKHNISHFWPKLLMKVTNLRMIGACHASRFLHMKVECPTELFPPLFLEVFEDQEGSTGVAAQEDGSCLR
# Outline: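 Transient transfection of human HepG2 with GAL4-UAS reporter units, then 24 h chemical treatment. RNA isolated, reverse-transcribed, PCR-amplified, FAM-labelled, HpaI-digested and run on capillary electrophoresis. Gain-of-signal relative to DMSO.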
# [5] = tested on: turtle Thyroid Hormone Receptor, alpha (TRa), gene 101949057; assay: ATG_trTRa_XSP2: Attagene TRANS-FACTORIAL Multi-Species (XSP1) HepG2 Assay for turtle Thyroid Hormone Receptor, alpha (TRa) (AID 2283834);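 note: hits raise reporter mRNA over the DMSO baseline so AC50 marks activators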
# Outline: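 Turtle TRa-Gal4 chimera activity in transfected human HepG2 cells: reporter transcripts quantified by RT-PCR, 6-FAM labelling and capillary electrophoresis 24 h post-dosing; positive direction versus DMSO, medium containing 3 nM 6-alpha-fluorotestosterone and 1.5 nM norgestrel.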
# [6] = ATG_M_61_XSP2: Attagene TRANS-FACTORIAL Multi-Species (XSP2) HepG2 Assay for M61 Transcription Factor (Internal Marker) (AID 2283835; active = hit-call score of the fitted dose curve at least 0.9, where 1 is the maximum; inactive = score below 0.9;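 note: reporter mRNA of an internal background marker read by RT-PCR and capillary electrophoresis; active means a rise in signal above the DMSO baseline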)
# Outline: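 HepG2 cells transiently transfected with multiple GAL4-UAS reporter units; 3 nM 6-alpha-fluorotestosterone and 1.5 nM norgestrel present to stimulate androgen receptor. After 24 h compound exposure, reporter mRNA measured by RT-PCR and capillary electrophoresis fluorescence, gain-of-signal versus DMSO baseline.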
# [7] = target: zebrafish Thyroid Hormone Receptor beta (TRb), thrb (gene 30607) (UniProt Q9PVE4); assay: ATG_zfTRb_XSP2: Attagene TRANS-FACTORIAL Multi-Species (XSP1) HepG2 Assay for zebrafish Thyroid Hormone Receptor beta (TRb) (AID 2283836)
# zebrafish Thyroid Hormone Receptor beta (TRb), thrb (gene 30607), sequence (Q9PVE4 whole entry, looked up, the tested form may be a part): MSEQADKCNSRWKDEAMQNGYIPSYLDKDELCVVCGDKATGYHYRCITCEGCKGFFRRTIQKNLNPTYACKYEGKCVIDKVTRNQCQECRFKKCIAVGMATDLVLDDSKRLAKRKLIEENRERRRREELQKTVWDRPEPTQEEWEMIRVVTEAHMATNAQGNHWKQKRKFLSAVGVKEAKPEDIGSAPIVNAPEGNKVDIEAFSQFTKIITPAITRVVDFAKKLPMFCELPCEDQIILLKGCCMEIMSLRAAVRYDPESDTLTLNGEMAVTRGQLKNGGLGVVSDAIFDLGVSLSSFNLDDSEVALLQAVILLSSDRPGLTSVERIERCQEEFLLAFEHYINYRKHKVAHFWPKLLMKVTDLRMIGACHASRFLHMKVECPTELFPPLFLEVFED
# Outline: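 Human liver HepG2, transient MRTU transfection (NR-Gal4 chimeras, GAL4-UAS reporters); 24 h compound exposure; total RNA → oligo(dT) RT → PCR → 6-FAM label → HpaI cut → CE fluorescence. DMSO = negative control/baseline.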
# [8] = ATG_XTT_Cytotoxicity_XSP2: Cytotoxicity Assessment in the Attagene TRANS-FACTORIAL Multi-Species (XSP2) HepG2 Assay (AID 2283837)
# Outline: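 HepG2 cells, transiently transfected with multiple reporter constructs, exposed to chemical for 24 h. Cell number assessed with XTT fluorescence read-out; loss of signal fitted relative to DMSO.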
# [9] = target: human Thyroid hormone Receptor alpha (TRa), THRA (gene 7067) (UniProt P10827); assay: ATG_hTRa_XSP2: Attagene TRANS-FACTORIAL Multi-Species (XSP2) HepG2 Assay for human Thyroid hormone Receptor alpha (TRa) (AID 2283838)
# human Thyroid hormone Receptor alpha (TRa), THRA (gene 7067), sequence (P10827 whole entry, looked up, the tested form may be a part): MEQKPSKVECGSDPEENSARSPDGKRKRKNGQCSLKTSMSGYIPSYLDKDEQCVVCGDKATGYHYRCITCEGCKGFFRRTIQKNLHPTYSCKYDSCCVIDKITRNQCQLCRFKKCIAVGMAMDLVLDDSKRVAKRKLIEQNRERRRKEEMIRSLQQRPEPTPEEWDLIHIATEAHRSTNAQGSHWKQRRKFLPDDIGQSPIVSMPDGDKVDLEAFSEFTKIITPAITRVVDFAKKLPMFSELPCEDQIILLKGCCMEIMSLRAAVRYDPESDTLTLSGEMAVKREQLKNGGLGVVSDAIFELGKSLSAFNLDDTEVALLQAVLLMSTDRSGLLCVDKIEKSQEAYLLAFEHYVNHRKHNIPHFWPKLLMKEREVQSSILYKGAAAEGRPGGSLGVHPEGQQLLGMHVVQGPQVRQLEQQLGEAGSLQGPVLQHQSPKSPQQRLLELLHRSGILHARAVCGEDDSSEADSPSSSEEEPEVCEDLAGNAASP
# Outline: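 HepG2 cells were transiently transfected with GAL4-UAS reporter units for chimeric human TRa-Gal4 and dosed for 24 hours, with 3 nM 6-alpha-fluorotestosterone and 1.5 nM norgestrel present. Reporter mRNA was quantified by RT-PCR, FAM labelling and capillary electrophoresis, with gain of signal fitted versus DMSO.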
# [10] = target: frog Thyroid hormone Receptor alpha (TRa), thra-a (gene 397942) (UniProt P15204); assay: ATG_frTRa_XSP2: Attagene TRANS-FACTORIAL Multi-Species (XSP2) HepG2 Assay for frog Thyroid hormone Receptor alpha (TRa) (AID 2283839)
# frog Thyroid hormone Receptor alpha (TRa), thra-a (gene 397942), sequence (P15204 whole entry, looked up, the tested form may be a part): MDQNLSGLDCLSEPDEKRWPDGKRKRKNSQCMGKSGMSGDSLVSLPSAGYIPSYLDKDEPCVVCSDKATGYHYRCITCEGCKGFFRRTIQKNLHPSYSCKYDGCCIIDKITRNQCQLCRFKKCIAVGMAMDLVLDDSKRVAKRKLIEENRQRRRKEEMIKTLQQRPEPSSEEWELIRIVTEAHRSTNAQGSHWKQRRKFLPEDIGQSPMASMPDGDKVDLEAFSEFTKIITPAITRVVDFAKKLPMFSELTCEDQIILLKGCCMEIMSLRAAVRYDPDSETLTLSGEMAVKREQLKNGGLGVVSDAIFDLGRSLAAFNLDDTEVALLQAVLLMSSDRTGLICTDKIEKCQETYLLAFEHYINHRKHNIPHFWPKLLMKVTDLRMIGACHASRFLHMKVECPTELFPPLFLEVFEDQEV
# Outline: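 Reporter transcripts were measured by RT-PCR with capillary electrophoresis after 24 h dosing of HepG2 carrying transiently transfected multi-reporter units, including a chimeric frog TRa-GAL4 construct. Activity was taken as increase over DMSO vehicle.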
# [11] = target: human Thyroid hormone Receptor beta (TRb), THRB (gene 7068) (UniProt P10828); assay: ATG_hTRb_XSP2: Attagene TRANS-FACTORIAL Multi-Species (XSP2) HepG2 Assay for human Thyroid hormone Receptor beta (TRb) (AID 2283840);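 note: actives raise reporter mRNA so potency reflects agonist-like gain of signal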
# human Thyroid hormone Receptor beta (TRb), THRB (gene 7068), sequence (P10828 whole entry, looked up, the tested form may be a part): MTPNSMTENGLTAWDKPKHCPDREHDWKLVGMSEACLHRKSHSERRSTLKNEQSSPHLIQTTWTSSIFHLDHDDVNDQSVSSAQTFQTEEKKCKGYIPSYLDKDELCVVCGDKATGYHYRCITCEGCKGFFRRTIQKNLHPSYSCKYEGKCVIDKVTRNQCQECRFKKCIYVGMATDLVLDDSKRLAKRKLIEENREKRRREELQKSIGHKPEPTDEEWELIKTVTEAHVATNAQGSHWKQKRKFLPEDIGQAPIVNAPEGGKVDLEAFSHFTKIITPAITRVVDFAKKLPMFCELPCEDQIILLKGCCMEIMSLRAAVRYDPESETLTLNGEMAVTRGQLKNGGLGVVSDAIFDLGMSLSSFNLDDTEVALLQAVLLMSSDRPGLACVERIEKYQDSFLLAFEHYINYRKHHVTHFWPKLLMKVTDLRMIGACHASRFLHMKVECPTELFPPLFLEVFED
# Outline: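 Activity of exogenous human TRb–Gal4 fusion measured by reporter mRNA from RT-PCR and capillary electrophoresis, 24 h after dosing transfected HepG2. 6-alpha-fluorotestosterone (3 nM) and norgestrel (1.5 nM) present. Gain-of-signal fit relative to DMSO.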
# [12] = tested on: Sodium/Iodide Symporter (NIS), SLC5A5 (gene 6528); assay: CPHEA_Stoker_NIS_Inhibition_RAIU: CPHEA's Radioactive Iodide Uptake (RAIU) Assay for Sodium/Iodide Symporter (NIS) Inhibition, Stoker and Laws Labs (AID 2283841)
# Outline: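 HEK293T cells stably expressing human NIS (hNIS-HEK293T-EPA) were exposed to test chemicals at 0.001–100uM (0.5% final DMSO) with 125I at a final 329pM in HBSS/10mM HEPES pH 7.4. After 2 hours at room temperature and ice-cold washes, intracellular 125I was counted as CPM and normalized to DMSO wells.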
# [13] = target: mouse Peroxisome Proliferator-activated Receptor gamma (PPARg), Pparg (gene 19016) (UniProt P37238); assay: ATG_mPPARg_XSP2: Attagene TRANS-FACTORIAL Multi-Species (XSP2) HepG2 Assay for mouse Peroxisome Proliferator-activated Receptor gamma (PPARg) (AID 2283830);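 note: hits are gains in reporter mRNA above DMSO so AC50 marks activation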
# mouse Peroxisome Proliferator-activated Receptor gamma (PPARg), Pparg (gene 19016), sequence (P37238 whole entry, looked up, the tested form may be a part): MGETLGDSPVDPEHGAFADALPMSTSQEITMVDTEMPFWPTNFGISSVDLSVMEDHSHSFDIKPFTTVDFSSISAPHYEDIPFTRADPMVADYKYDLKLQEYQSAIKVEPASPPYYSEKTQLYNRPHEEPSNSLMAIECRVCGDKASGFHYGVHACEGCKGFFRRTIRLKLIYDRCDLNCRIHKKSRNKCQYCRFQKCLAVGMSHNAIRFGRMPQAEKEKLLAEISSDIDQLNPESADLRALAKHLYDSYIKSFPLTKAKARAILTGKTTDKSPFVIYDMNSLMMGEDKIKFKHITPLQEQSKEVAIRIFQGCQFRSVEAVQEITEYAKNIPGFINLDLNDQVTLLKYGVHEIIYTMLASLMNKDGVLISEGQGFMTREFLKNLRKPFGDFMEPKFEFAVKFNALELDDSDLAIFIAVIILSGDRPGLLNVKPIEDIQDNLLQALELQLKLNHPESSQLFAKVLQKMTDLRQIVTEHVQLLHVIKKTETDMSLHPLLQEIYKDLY
# Outline: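 HepG2 cells transiently transfected with GAL4-UAS reporter units for chimeric NR-Gal4 proteins including mouse PPARg, exposed 24 h; medium contained 3 nM 6-alpha-fluorotestosterone and 1.5 nM norgestrel. Reporter mRNA quantified by RT-PCR, HpaI digestion and capillary electrophoresis, vs DMSO.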
# [14] = tested on: zebrafish Peroxisome Proliferator-activated Receptor gamma (PPARg), gene 557037; assay: ATG_zfPPARg_XSP2: Attagene TRANS-FACTORIAL Multi-Species (XSP2) HepG2 Assay for zebrafish Peroxisome Proliferator-activated Receptor gamma (PPARg) (AID 2283833);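 note: reporter mRNA from a zebrafish PPARg GAL4 chimera measured by RT-PCR and capillary electrophoresis; actives increase reporter signal over DMSO so AC50 reflects activation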
# Outline: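 After 24 h chemical exposure, RNA from transiently transfected HepG2 (chimeric NR-Gal4 TRANS reporters) was reverse-transcribed, PCR-amplified, 6-FAM-labelled, HpaI-cut and sized by capillary electrophoresis. Induction was scored in the positive direction relative to DMSO.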
# [15] = CEETOX_H295R_11DCORT_noMTC: CeeTox H295R High-throughput Steroidogenesis Assay for 11-Deoxycortisol (11DCORT), maximum tolerated concentration (MTC) filtered results only (AID 2283911; active = hit-call score of the fitted dose curve at least 0.9, where 1 is the maximum; inactive = score below 0.9); conditions: actives raise or lower the signal
# Outline: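 Values carry no filtering for maximum tolerated concentration: medium from forskolin-primed (10 uM, 48 h) H295R cells after 48 h chemical exposure (0.1% DMSO) was MTBE-extracted, and 11-deoxycortisol quantified by reverse-phase HPLC-MS/MS. Fitting was bidirectional against DMSO.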
# [16] = CEETOX_H295R_OHPREG_noMTC: CeeTox H295R High-throughput Steroidogenesis Assay for OH-Pregnenolone (OHPREG), maximum tolerated concentration (MTC) filtered results only (AID 2283912; active = hit-call score of the fitted dose curve at least 0.9, where 1 is the maximum; inactive = score below 0.9); conditions: actives raise or lower the signal
# Outline: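 H295R human adrenal cells, forskolin-prestimulated (10 uM, 48 h), then exposed to test chemical in 0.1% DMSO for 48 h. 17alpha-hydroxypregnenolone in medium measured by HPLC-MS/MS after MTBE extraction; bidirectional fit versus DMSO, concentrations not MTC-filtered.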
# [17] = CEETOX_H295R_OHPROG_noMTC: CeeTox H295R High-throughput Steroidogenesis Assay for OH-Progesterone (OHPROG), maximum tolerated concentration (MTC) filtered results only (AID 2283914; active = hit-call score of the fitted dose curve at least 0.9, where 1 is the maximum; inactive = score below 0.9); conditions: actives raise or lower the signal
# Outline: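 H295R human adrenal cells prestimulated 48 h with 10 uM forskolin, then exposed 48 h to test chemical (0.1% DMSO final). Medium 17alpha-hydroxyprogesterone extracted with MTBE, quantified by HPLC-MS/MS; bidirectional fit versus DMSO, concentrations not MTC-filtered.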
# [18] = CEETOX_H295R_CORTISOL_noMTC: CeeTox H295R High-throughput Steroidogenesis Assay for Cortisol, maximum tolerated concentration (MTC) filtered results only (AID 2283916; active = hit-call score of the fitted dose curve at least 0.9, where 1 is the maximum; inactive = score below 0.9); conditions: actives raise or lower the signal
# Outline: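 H295R adrenal cells were pre-stimulated 48 h with 10 uM forskolin, then exposed 48 h to test chemical in 0.1% DMSO. Medium cortisol was measured by MTBE extraction and HPLC-MS/MS; bidirectional fit versus DMSO, concentrations not MTC-filtered.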
structure (smiles),measurement,setting,value
C#C[C@]1(O)CC[C@H]2[C@@H]3CCc4cc(OC)ccc4[C@H]3CC[C@@]21C,AC50,[1],3.94 nM (active) and 1.23 nM (active)
same,outcome,[2],inactive
same,outcome,[3],inactive
same,outcome,[4],inactive
same,outcome,[5],inactive
same,outcome,[6],inactive
same,outcome,[7],inactive
same,outcome,[8],inactive
same,outcome,[9],inactive
same,outcome,[10],inactive
same,AC50,[11],0.0262 µM (active)
OCC(F)(F)C(F)(F)C(F)(F)C(F)(F)C(F)(F)C(F)(F)F,outcome,[12],inactive
O=S(=O)(O)C(F)(F)C(F)(F)C(F)(F)C(F)(F)C(F)(F)C(F)(F)C(F)(F)F,AC50,[12],2.31 µM (active)
O=C(O)C(F)(F)C(F)(F)C(F)(F)C(F)(F)C(F)(F)C(F)(F)C(F)(F)C(F)(F)Cl,AC50,[12],33.6 µM (active)
O=S(=O)(OCCOC(F)(F)F)C(F)(F)F,outcome,[12],inactive
FC(F)(F)C(F)(F)C(F)(F)C(F)(F)CCI,outcome,[12],inactive
c1ccc(B(c2ccccc2)c2ccccc2)cc1,AC50,[1],6.89 µM (active) and 5.72 µM (active)
same,AC50,[2],60.6 µM (active) and 40.8 µM (active)
same,AC50,[13],65.6 µM (active) and 45.9 µM (active)
same,AC50,[3],1.27 µM (active) and 4.39 µM (active)
same,outcome,[4],inactive
same,AC50,[14],100 µM (active)
same,outcome,[5],inactive
same,outcome,[6],inactive
same,outcome,[7],inactive
same,outcome,[8],inactive
same,outcome,[9],inactive
same,outcome,[10],inactive
same,outcome,[11],inactive
Cc1ccc(S(=O)(=O)OCC(F)(F)C(F)(F)C(F)(F)C(F)(F)C(F)(F)C(F)F)cc1,outcome,[12],inactive
C=CC(=O)OCC(F)(F)C(F)(F)C(F)(F)C(F)(F)C(F)(F)C(F)(F)C(F)(F)F,outcome,[12],inactive
CC(C)OC(=O)c1ccccc1C(=O)OC(C)C,outcome,[15],inactive
same,outcome,[16],inactive
same,outcome,[17],inactive
same,outcome,[18],inactive
